Records with an inconclusive call do not appear. Where a structure was tested more than once in an assay, its records may differ in their call. Calls of active or inactive are those of the source. The calls were made as follows, unless noted: active = hit-call score of the fitted dose curve at least 0.9, where 1 is the maximum; inactive = score below 0.9.
Legend:
[1] = CCTE_Shafer_MEA_dev_burst_rate: CCTE's Neural Network Formation Assay for Burst Rate, Shafer Lab (AID 2284042)
In short: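 Developmental network assay measuring how 12-day exposure of rat cortical neuron cultures alters bursting on extracellular MEA recordings. Values are AUC of well-mean burst rate across four recording days, relative to DMSO vehicle.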

[2] = CCTE_Shafer_MEA_dev_per_burst_interspike_interval: CCTE's Neural Network Formation Assay for Burst Interspike Interval, Shafer Lab (AID 2284044)
In short: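 Readout is the average time between spikes inside single-electrode bursts, taken as a well mean across bursting electrodes. Cortical neurons from rat developed networks on MEA plates under continuous 12-day exposure; recordings on days 5, 7, 9 and 12 were integrated by trapezoidal AUC.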

[3] = CCTE_Shafer_MEA_dev_burst_duration_mean: CCTE's Neural Network Formation Assay for Mean Burst Duration, Shafer Lab (AID 2284045)
In short: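 Read-out: average first-to-last-spike interval within single-electrode bursts, averaged over bursting electrodes per well, then summarised as area under the curve across days 5, 7, 9 and 12. Developing rat cortical networks were exposed from day 0.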

[4] = CCTE_Shafer_MEA_dev_interburst_interval_mean: CCTE's Neural Network Formation Assay for Mean Interburst Interval, Shafer Lab (AID 2284046);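 also: well-mean interburst interval of bursting electrodes as AUC over four recording days; curve fitted for decrease in interburst interval relative to DMSO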
In short: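 Network formation assay in primary rat cortical cultures, exposed from DIV 0 to 12. Mean interburst interval per well, integrated as AUC over four recordings.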

[5] = CCTE_Shafer_MEA_dev_inter_network_spike_interval_mean: CCTE's Neural Network Formation Assay for Mean Inter-network Spike Interval, Shafer Lab (AID 2284047)
In short: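 Compound was given at plating to primary rat cortical neurons and renewed with full medium changes on DIV 5 and 9. Extracellular activity was recorded on days 5, 7, 9, 12; AUC values were fitted for loss relative to DMSO control.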

[6] = CCTE_Shafer_MEA_dev_network_spike_number: CCTE's Neural Network Formation Assay for Number of Network Spikes, Shafer Lab (AID 2284048)
In short: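 Developing networks of primary rat cortical neurons are treated over 12 days starting at plating, with media and compound fully replaced on DIV 5 and 9. Network spike counts from four recording days are integrated as trapezoidal AUC.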

[7] = CCTE_Shafer_MEA_dev_spike_duration_mean: CCTE's Neural Network Formation Assay for Mean Spike Duration, Shafer Lab (AID 2284051);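 also: mean network spike duration pooled as area under curve over DIV 5 to 12 recordings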
In short: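 With DMSO as baseline, loss of mean network spike duration was scored from extracellular recordings of rat cortical neurons on MEA plates. Exposure spanned plating to DIV 12; the four recording days were collapsed into one AUC value.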

[8] = CCTE_Shafer_MEA_dev_network_spike_duration_std: CCTE's Neural Network Formation Assay for Standard Deviation of Network Spike Duration, Shafer Lab (AID 2284052);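 also: area under curve of spike duration SD across recording days 5 to 12; hits are decreases in network spike duration SD versus DMSO vehicle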
In short: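 Developing networks of rat cortical neurons were exposed over twelve days in vitro on 48-well MEA plates. Trapezoidal AUC of recordings (DIV 5–12) was analysed for signal loss relative to DMSO vehicle.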

[9] = CCTE_Shafer_MEA_dev_per_network_spike_spike_number_mean: CCTE's Neural Network Formation Assay for Mean Number of Spikes in a Network Spike, Shafer Lab (AID 2284053)
In short: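 First, rat cortical cells (1.5 x 10^5/well) were seeded onto MEA wells; second, dosing began at plating and was refreshed on DIV 5 and 9; finally, network-spike spike counts across DIV 5–12 were summarized as AUC.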

[10] = CCTE_Shafer_MEA_dev_per_network_spike_spike_percent: CCTE's Neural Network Formation Assay for Percent of Spikes in a Network Spike, Shafer Lab (AID 2284054)
In short: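 Rat primary cortical cultures, 1.5 x 10^5 cells/well on MEA. Continuous compound exposure d0–12, medium/compound renewed DIV 5, 9. Network-spike spike % (0.05 s peak window), AUC over 4 recordings, DMSO baseline.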

[11] = CCTE_Shafer_MEA_dev_LDH: CCTE's Lactate Dehydrogenase Assay for Cytotoxicity in the Neural Network Formation Assay, Shafer Lab (AID 2284068; active = hit-call score of the fitted dose curve at least 0.9, where 1 is the maximum;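 also: exposure for twelve days from plating with re-dosing on DIV 5 and 9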)
In short: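 Developing rat cortical networks on MEA plates are exposed to compound for 12 days from plating. LDH activity is measured spectrophotometrically, with DMSO as baseline.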

[12] = CCTE_Shafer_MEA_dev_mutual_information_norm: CCTE's Neural Network Formation Assay for Mutual Information Normalization, Shafer Lab (AID 2284091)
In short: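 Developing rat cortical networks on 16-electrode MEA wells are treated throughout formation (DIV 0–12). Shared electrode information is recorded four times, converted to area-under-curve, and fitted for decreases against DMSO vehicle.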

[13] = CCTE_Shafer_MEA_dev_correlation_coefficient_mean: CCTE's Neural Network Formation Assay for Mean Correlation Coefficient, Shafer Lab (AID 2284093)
In short: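 Extracellular firing from rat cortical networks on 48-well MEAs, DMSO-referenced, negative fitting direction. Compound present from plating to DIV12; mean pairwise correlation per well integrated over DIV5–12 recordings by trapezoidal AUC.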

[14] = biological target: Androgen Receptor/SRC-1 Co-activator, AR (gene 367) (UniProt P10275); assay: OT_AR_ARSRC1_0960: Odyssey Thera (OT) 16-hour HEK293T Protein-Complementation Assay for Androgen Receptor/SRC-1 Co-activator (AID 2283353; active = hit-call score of the fitted dose curve at least 0.9, where 1 is the maximum;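 also: actives raise the signal above DMSO so potency reflects increased AR and SRC-1 complex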)
Androgen Receptor/SRC-1 Co-activator, AR (gene 367), sequence (P10275 whole entry, looked up, the tested form may be a part): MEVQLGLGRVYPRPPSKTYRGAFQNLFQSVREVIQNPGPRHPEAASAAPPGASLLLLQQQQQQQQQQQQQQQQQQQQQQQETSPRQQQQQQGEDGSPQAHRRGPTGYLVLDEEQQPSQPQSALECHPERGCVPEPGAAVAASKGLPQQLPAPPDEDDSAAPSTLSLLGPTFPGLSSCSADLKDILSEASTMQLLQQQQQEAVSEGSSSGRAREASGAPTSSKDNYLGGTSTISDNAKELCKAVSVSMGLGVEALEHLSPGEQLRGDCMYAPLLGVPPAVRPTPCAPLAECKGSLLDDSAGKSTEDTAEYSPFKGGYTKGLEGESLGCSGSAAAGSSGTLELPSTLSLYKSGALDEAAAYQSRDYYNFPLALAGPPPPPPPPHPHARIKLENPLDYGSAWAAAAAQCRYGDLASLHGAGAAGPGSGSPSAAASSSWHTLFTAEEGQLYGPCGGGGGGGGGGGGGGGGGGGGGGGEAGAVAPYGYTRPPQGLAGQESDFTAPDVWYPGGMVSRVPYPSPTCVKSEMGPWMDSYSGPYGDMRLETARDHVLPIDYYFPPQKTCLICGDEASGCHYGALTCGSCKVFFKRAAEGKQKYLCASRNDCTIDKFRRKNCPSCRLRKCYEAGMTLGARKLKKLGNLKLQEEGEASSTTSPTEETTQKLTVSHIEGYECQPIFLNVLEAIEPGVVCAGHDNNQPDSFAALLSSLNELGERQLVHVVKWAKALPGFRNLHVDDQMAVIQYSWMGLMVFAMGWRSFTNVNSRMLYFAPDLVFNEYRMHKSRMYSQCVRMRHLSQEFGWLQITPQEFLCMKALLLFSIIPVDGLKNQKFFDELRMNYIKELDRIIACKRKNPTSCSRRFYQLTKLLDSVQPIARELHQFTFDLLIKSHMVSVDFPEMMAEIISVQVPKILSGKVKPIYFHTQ
In short: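 Interaction of AR with SRC-1 was followed by YFP fragment complementation in HEK293T cells after 16 h of dosing. Gain of nuclear-over-cytoplasmic 488 nm fluorescence against DMSO controls defined activity.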

[15] = biological target: Androgen Receptor/SRC-1 Co-activator, AR (gene 367) (UniProt P10275); assay: OT_AR_ARSRC1_0480: Odyssey Thera (OT) 8-hour HEK293T Protein-Complementation Assay for Androgen Receptor/SRC-1 Co-activator (AID 2283354; active = hit-call score of the fitted dose curve at least 0.9, where 1 is the maximum;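 also: hits raise the complementation signal above DMSO so AC50 marks enhancers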)
In short: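 Measures AR/SRC-1 binding by Venus YFP fragment complementation in HEK293T stable lines at 8 h post-dose. Imaging quantifies the 488nm nucleus/cytoplasm ratio in ≥400 cells; DMSO defines baseline.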

[16] = biological target: Agonist Androgen Response Element (ARE), AR (gene 367) (UniProt P10275); assay: OT_AR_ARELUC_AG_1440: Odyssey Thera (OT) 24-hour CHO-K1 Luciferase Assay for Agonist Androgen Response Element (ARE) (AID 2283379; active = hit-call score of the fitted dose curve at least 0.9, where 1 is the maximum)
Agonist Androgen Response Element (ARE), AR (gene 367), sequence (P10275 whole entry, looked up): as the sequence (P10275 whole entry, looked up, the tested form may be a part) above
In short: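 Agonist mode, 24 h exposure in CHO-K1 ARE-luciferase cells; values reflect luminescence induction over vehicle.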

[17] = biological target: AR (gene 367) (UniProt P10275); assay: ACEA_AR_antagonist_80hr: ACEA Biosciences xCELLigence Real-Time Cell Analysis on Androgen Receptor Antagonism for Proliferation (AID 2283787; active = hit-call score of the fitted dose curve at least 0.9, where 1 is the maximum;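 also: 22Rv1 human prostate cancer cells with growth followed by electrical impedance; hits lower the impedance growth signal relative to DMSO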)
AR (gene 367), sequence (P10275 whole entry, looked up): as the sequence (P10275 whole entry, looked up, the tested form may be a part) above
In short: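 Growth-kinetic antagonist readout in 22Rv1 cells, taken 80 h after continuous compound exposure. Activity fitted as signal loss relative to DMSO negative control.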

[18] = biological target: Ratio of Nucleoli Translocation and Cytoplasm, AR (gene 367) (UniProt P10275); assay: UPITT_HCI_U2OS_AR_TIF2_Nucleoli_Cytoplasm_Ratio_Antagonist: University of Pittsburgh U2OS Androgen Receptor-Transcriptional Intermediary Factor 2 (AR-TIF2) Antagonism High Content Imaging Assay for Ratio of Nucleoli Translocation and Cytoplasm (AID 2283999; active = hit-call score of the fitted dose curve at least 0.9, where 1 is the maximum;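 also: antagonists lower the DHT-driven ratio of nucleolar to cytoplasmic red signal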)
Ratio of Nucleoli Translocation and Cytoplasm, AR (gene 367), sequence (P10275 whole entry, looked up): as the sequence (P10275 whole entry, looked up, the tested form may be a part) above
In short: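 High-content imaging quantifies the red nucleolar:cytoplasmic fluorescence ratio in U2OS cells with AR-RFP and TIF2-GFP. Final concentrations are 20 uM (screen) or 0.195–50 uM (dose response), analysed against DHT as baseline.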

[19] = biological target: Nucleoli Translocation, AR (gene 367) (UniProt P10275); assay: UPITT_HCI_U2OS_AR_TIF2_Nucleoli_Agonist: University of Pittsburgh U2OS Androgen Receptor-Transcriptional Intermediary Factor 2 (AR-TIF2) Agonism High Content Imaging Assay for Nucleoli Translocation (AID 2283998; active = hit-call score of the fitted dose curve at least 0.9, where 1 is the maximum)
Nucleoli Translocation, AR (gene 367), sequence (P10275 whole entry, looked up): as the sequence (P10275 whole entry, looked up, the tested form may be a part) above
In short: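 RFP-AR / GFP-TIF2 cells; cpds diluted in serum-free medium; single-point screen 20 uM final (0.2% DMSO), actives confirmed in triplicate; conc-response 0.195–50 uM final (0.5% DMSO). Readout: nucleolar red fluorescence, positive direction vs DMSO.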

[20] = CCTE_Deisenroth_5AR_NBTE_acceptor: CCTE's 5alpha-reductase NanoBRET Target Engagement Assay - Autofluorescence Screen, Deisenroth Lab (AID 2284321); settings: actives raise or lower the signal;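 also: compound fluorescence in the acceptor channel under 460 nm excitation flags autofluorescence artifacts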
In short: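 Autofluorescence check: ToxCast chemicals, nominal 100 uM, excitation 460 nm, n=3 runs. Acceptor fluorescence endpoint, bidirectional fit relative to DMSO. Parent assay in HEK293T, 5 h post-dose.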

Measured: AC50

CC1CCCC1.[C-]#[O+].[C-]#[O+].[C-]#[O+].[Mn]
not listed: [14] | [15] | [16] | [17] | [18] | [19] | [20]
inactive: all other assays above

Cc1ccc(OP(=O)(Oc2ccc(C)cc2)Oc2ccc(C)cc2)cc1 (tested in a mixture with another compound)
not listed: [14] | [15] | [16] | [17] | [18] | [19] | [20]
inactive: all other assays above

COc1cc(OC)nc(Oc2cccc(Oc3nc(OC)cc(OC)n3)c2C(=O)O)n1
inactive: [14] | [15] | [16] | [17] | [18]

CN(C)N
inactive: [14] | [15] | [16] | [17] | [19] | [18]

CNC(=N[N+](=O)[O-])NCC1CCOC1 (stereo not given)
not listed: [14] | [15] | [16] | [17] | [18] | [19] | [20]
inactive: all other assays above

Oc1cc(Cl)ccc1Cl
inactive: [20]

CC(C)c1ccc(O)cc1
inactive: [20]

C=CC(=O)OCC(CC)CCCC (stereo not given)
inactive: [20]

O=CNC(N1CCN(C(NC=O)C(Cl)(Cl)Cl)CC1)C(Cl)(Cl)Cl (stereo not given)
inactive: [14] | [15] | [16] | [17] | [19] | [18]

O=P(O)(Oc1ccccc1)Oc1ccccc1
inactive: [20]

CC(C)CCCCCCCOP(=O)(Oc1ccccc1)Oc1ccccc1
not listed: [14] | [15] | [16] | [17] | [18] | [19] | [20]
inactive: all other assays above

c1ccc2c(c1)CCCC2
inactive: [14] | [15] | [16] | [17]

CNC(=O)Oc1cc(C)c(SC)c(C)c1
inactive: [19] | [18]
active: [19] 50 µM
